Screening data from PubChem BioAssay.
GSIS activator: GLuc luminescence reporter in INS-1E cells, primary screen for activators of glucose-dependent secretion of insulin; INS-1E GLuc reporter insulin secretion, 2-3 h; activation, % at 16.6 µM; 370,000 compounds, 0.61% hits;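 active means lowest replicate activation of at least 40%, so every replicate reaches that level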;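 further: 0% = median of neutral control wells and 100% = median of IBMX positive control wells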
DENV2 CPE rescue: inhibitors of DENV2 cytopathic effect, primary screen, cell-based, plate reader, single concentration. DENV2-infected cells, cytopathic effect rescue. CPE inhibition, % at 9.99 µM. 350,000 compounds, 1.7% hits. AID 651640, 2012; in the data active means CPE inhibition above about 20%, passing the limit was not always enough; inconclusive means no clear call, values can overlap the other calls; tested in BHK-21 cells;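 further: 0% = median of neutral control wells and 100% = median of positive control wells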
ERAP1 inh: human ERAP1 aminopeptidase inhibitors, primary screen, biochemical, single point, plate reader | Endoplasmic reticulum aminopeptidase 1 (Homo sapiens), Q9NZ08 | recombinant ERAP1, Leu-AMC fluorescence, 60 min | 340,000 compounds, 0.15% hits | inhibition, % at 10.7 µM;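 active means mean replicate inhibition of at least 30%, or all replicates individually reaching that 30% level; inactive means mean below 30% and not every replicate reaching it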;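 further: 0% = neutral control wells and 100% = L-leucinethiol positive control wells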
CaV13 ICDI inh: Disruptors of the CACNA1D IQ motif to Ca2+-dependent inactivation inhibitor domain association, primary screening, Förster resonance energy transfer in intact living … | HEK cells, CFP/YFP FRET ICDI-IQ, plate reader, 10 min; percent FRET-ratio fall versus neutral wells | inhibition, % at 12.3 µM | 340,000 compounds, 0.098% hits | AID 743397;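 active means mean replicate inhibition of at least 30% and at least 1% of replicates passing that level; inconclusive means only one of the two criteria is met; inactive means neither criterion is met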;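 further: 0% = median of the neutral control wells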
PGC1a acetyl inh: inhibitors of PGC1a acetylation signal, primary screen, cell-based, U2OS, AlphaScreen, inhibitor mode | AlphaScreen anti-acetyl-lysine; with virally co-expressed GCN5 acetyltransferase | inhibition, % at 15.6 µM | 350,000 compounds, 0.17% hits | AID 651687, 2012;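 active means every replicate shows inhibition of at least 40%; inconclusive means mean inhibition at least 40% but some replicate below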;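 further: 0% = neutral control wells and 100% = positive control wells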
Ecoli rRNA inh: reduced GFP signal of wild-type E. coli, primary screen, bacterial rRNA inhibitor project, GFP/RFP fluorescence, OD600, single point; AID 720706, 2013; GFP signal change (wild-type ribosome), % (no concentration beside the values); E. coli WT GFP vs humanized-ribosome RFP mutants, 24 h; stronger effect = lower value; DMSO median 0, no signal -100; 350,000 compounds, 1.6% hits;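 active means significant combined selectivity score with lowered wild-type GFP, culture density cut under 30%, mutant RFP and density less affected; inactive means any of these conditions unmet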
* marks the source's active call; other numbers are inactive results; ? = inconclusive; . = not tested or not shown. This is a sample that favours compounds with a hit; in the whole collection about 3.2% have one here.

SMILES	GSIS activator	DENV2 CPE rescue	ERAP1 inh	CaV13 ICDI inh	PGC1a acetyl inh	Ecoli rRNA inh
COC(=O)[C@@]12C[C@@H](CC(=O)NCc3ccccc3)C(=O)N(Cc3ccco3)C1=CCC(C)(C)C2	-5.8	6.4	-5.8	-11.8	.	-3.4
O=C(N/N=C/c1ccco1)c1cc(-c2ccc(Br)s2)[nH]n1	15.0	2.4	3.6	-12.4	.	0.0
CC(C)CC#Cc1ccc2c(c1)O[C@H](CN(C)C(=O)c1ccccc1F)[C@H](C)CN([C@H](C)CO)S2(=O)=O	-25.2	-15.7	2.2	.	-8.3	-4.0
Cc1ccc(S(=O)(=O)N(C)C[C@H]2Oc3ccc(NC(=O)Cc4ccccc4)cc3C(=O)N([C@@H](C)CO)C[C@@H]2C)cc1	-21.0	12.6	-0.2	.	-0.8	-2.8
O=C(Nc1ccc(Cl)cc1)N[C@H]1CC[C@H](CCNC(=O)c2cc(Cl)cc(Cl)c2)O[C@@H]1CO	-1.2	-11.3	-0.4	.	-4.8	-7.7
c1ccc(CCN2CCN=C2Nc2ccccc2)cc1	42.5*	8.8	1.9	-5.3	11.6	20.3
C=C(C)C(=O)OCC(=O)NCc1ccccc1	1.5	-4.2	7.5	-18.7	-0.7	12.1
C[C@H](CO)N1C[C@H](C)[C@H](CN(C)C(=O)Nc2ccccc2)Oc2ccc(NS(=O)(=O)c3ccccc3)cc2CC1=O	-5.3	33.6*	3.2	.	1.3	2.4
CCCCNC(=S)Nc1cccc(C(C)=O)c1	2.3	.	.	-14.5	.	.
CN(C)c1ncnc2sc(-c3ccccc3)cc12	40.4*	5.3	6.5	-2.3	.	-45.4
Cc1cccc2cc(CN(CC3CCCO3)S(=O)(=O)c3ccccc3)c(=O)[nH]c12 (stereo not drawn)	13.2	0.9	1.3	-2.4	-7.1	-24.3*
CCC(C)c1ccccc1NC(=O)c1cccnc1 (stereo not drawn)	16.5	0.3	2.6	-7.8	6.2	-8.7
O=C(Nc1ccccc1)N1CCCCN2[C@H](CO)[C@H](c3ccc(-c4ccncc4)cc3)[C@H]2C1	23.1	37.6*	-1.4	.	5.2	-4.4
C[C@H](CO)N1C[C@H](C)[C@@H](CN(C)S(C)(=O)=O)Oc2ccc(NS(=O)(=O)c3ccccc3)cc2CC1=O	8.0	70.2*	-0.7	.	6.5	5.7
CC(=O)C1=C(c2ccccc2)OC(N)=C(C#N)C1c1ccccc1F (stereo not drawn)	-5.3	.	-0.3	-2.3	.	-46.6*
COc1ccc2c3c([nH]c2c1)[C@H](CO)N(C)CC31CN(C(=O)C2CC2)C1	8.2	44.8*	2.5	.	0.0	2.9
C[C@H](CO)N1C[C@H](C)[C@H](CN(C)Cc2ccc(Cl)c(Cl)c2)Oc2ccc(NC(=O)Cn3cnnn3)cc2CC1=O	-1.5	-6.4	-1.3	.	0.3	-2.1
COc1ccc(CN(C)C[C@@H]2Oc3c(NS(=O)(=O)c4ccc(F)cc4)cccc3C(=O)N([C@H](C)CO)C[C@@H]2C)cc1	27.2	-3.3	-5.4	.	0.4	-0.8
C[C@H](CO)N1C[C@H](C)[C@H](CN(C)C(=O)C2CCC2)Oc2ncc(C#CC(C)(C)O)cc2C1=O	14.7	-5.3	1.4	.	.	0.7
C=CCNC(=O)N1c2ccccc2Sc2ccccc21	7.9	-0.5	-5.6	-19.8	12.7	-23.9*
COc1ccc(S(=O)(=O)N[C@H]2C=C[C@H](CC(=O)N3CCN(c4ccccc4)CC3)O[C@H]2CO)cc1	3.1	-1.5	3.1	.	2.2	1.2
COc1ccc(NC(=O)N(C)C[C@H]2OCCCC[C@H](C)Oc3ccc(NC(=O)c4ccncc4)cc3C(=O)N([C@@H](C)CO)C[C@@H]2C)cc1	-16.5	49.0*	.	.	24.9	-1.1
COC(=O)c1[nH]c2ccccc2c1NC(=O)/C=C/c1ccc2c(c1)OCO2	-8.2	37.6*	-1.3	-4.0	-3.9	-1.3
CC(=O)N1[C@@H]2CN(CC(F)(F)F)C[C@H]1C2c1ccc(Br)cc1 (stereo partly drawn)	-2.5	.	.	.	.	-7.8
O=C(O)c1ccc(CNCc2cc(Cl)ccc2O)cc1	-1.4	-0.4	.	-12.1	-1.2	1.1
SMILES	GSIS activator	DENV2 CPE rescue	ERAP1 inh	CaV13 ICDI inh	PGC1a acetyl inh	Ecoli rRNA inh
CCOc1cccc(-c2c(C(=O)N/N=C/c3cccnc3)nnn2-c2nonc2N)c1	0.7	-1.5	-0.9	-6.9	3.7	-2.3
COc1cccc(OC)c1C(=O)OCC(=O)NCC(C)C	42.6*	-1.4	0.5	-17.9	4.1	-3.9
O=C(Nc1cccc(Cl)c1)N[C@H]1CC[C@H](CCNC(=O)C2CCCCC2)O[C@@H]1CO	7.7	10.1	7.2	.	-4.7	-2.0
c1ccc(N=Nc2ccc3cccccc2-3)cc1	3.5	-5.5	-0.2	-6.7	1.1	-19.8*
C[C@H](CO)N1C[C@H](C)[C@@H](CN(C)Cc2ccc(C(=O)Nc3ccccc3N)cc2)Oc2c(NC(=O)Nc3ccc4c(c3)OCO4)cccc2C1=O	-18.6	-2.7	1.6	.	-5.0	-5.8
O=c1cc(C(F)(F)F)[nH]c2ccc(C(F)(F)F)cc12	-4.9	6.5	5.2	-13.0	.	-50.2*
CCOc1cccc(-c2csc(C3COc4ccccc4O3)n2)c1 (stereo not drawn)	126.3*	.	.	-2.8	.	.
CO[C@@H]1CN(C)C(=O)c2cc(NC(=O)c3ccc(Oc4ccccc4)cc3)ccc2OC[C@H](C)NC[C@@H]1C	13.2	22.5*	-1.7	.	5.4	-4.6
CN(Cc1ccc(F)cc1)Cc1nc(-c2ccccc2)no1	-12.6	-1.0	-0.6	-5.0	-1.8	-17.9
COCCNc1nc(NCCCN(C)C)c2sccc2n1	66.1*	?	1.8	-4.6	.	3.9
C[C@@H]1CN([C@@H](C)CO)C(=O)Cc2cc(NS(=O)(=O)c3cn(C)cn3)ccc2O[C@H]1CN(C)Cc1ccccc1	9.1	25.3*	-1.7	.	.	2.5
C[C@H](CO)N1C[C@H](C)[C@H](CN(C)S(=O)(=O)c2cccs2)Oc2ncccc2C1=O	13.3	37.2*	3.3	.	2.6	5.6
CNC[C@@H]1Oc2ccc(NC(=O)NC3CCCCC3)cc2CC(=O)N([C@H](C)CO)C[C@H]1C	-0.6	2.3	-2.5	.	3.3	5.9
